Out of some 310,000 compounds screened, about 14,000 (4.5%) showed an effect of 50% or more. Effects have a minus sign here. The sample as a whole holds a higher share of strong results than the screen did.
molecular target: human ether-à-go-go-related gene (hERG) potassium channel (human, UniProt Q12809); test: primary screen, population patch clamp on CHO cells stably expressing hERG; higher = less effect of the substance
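Further: peak tail current of the secondary pulse compared with the same well before compound.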

Sequence of human ether-à-go-go-related gene (hERG) potassium channel (Q12809 whole entry, looked up): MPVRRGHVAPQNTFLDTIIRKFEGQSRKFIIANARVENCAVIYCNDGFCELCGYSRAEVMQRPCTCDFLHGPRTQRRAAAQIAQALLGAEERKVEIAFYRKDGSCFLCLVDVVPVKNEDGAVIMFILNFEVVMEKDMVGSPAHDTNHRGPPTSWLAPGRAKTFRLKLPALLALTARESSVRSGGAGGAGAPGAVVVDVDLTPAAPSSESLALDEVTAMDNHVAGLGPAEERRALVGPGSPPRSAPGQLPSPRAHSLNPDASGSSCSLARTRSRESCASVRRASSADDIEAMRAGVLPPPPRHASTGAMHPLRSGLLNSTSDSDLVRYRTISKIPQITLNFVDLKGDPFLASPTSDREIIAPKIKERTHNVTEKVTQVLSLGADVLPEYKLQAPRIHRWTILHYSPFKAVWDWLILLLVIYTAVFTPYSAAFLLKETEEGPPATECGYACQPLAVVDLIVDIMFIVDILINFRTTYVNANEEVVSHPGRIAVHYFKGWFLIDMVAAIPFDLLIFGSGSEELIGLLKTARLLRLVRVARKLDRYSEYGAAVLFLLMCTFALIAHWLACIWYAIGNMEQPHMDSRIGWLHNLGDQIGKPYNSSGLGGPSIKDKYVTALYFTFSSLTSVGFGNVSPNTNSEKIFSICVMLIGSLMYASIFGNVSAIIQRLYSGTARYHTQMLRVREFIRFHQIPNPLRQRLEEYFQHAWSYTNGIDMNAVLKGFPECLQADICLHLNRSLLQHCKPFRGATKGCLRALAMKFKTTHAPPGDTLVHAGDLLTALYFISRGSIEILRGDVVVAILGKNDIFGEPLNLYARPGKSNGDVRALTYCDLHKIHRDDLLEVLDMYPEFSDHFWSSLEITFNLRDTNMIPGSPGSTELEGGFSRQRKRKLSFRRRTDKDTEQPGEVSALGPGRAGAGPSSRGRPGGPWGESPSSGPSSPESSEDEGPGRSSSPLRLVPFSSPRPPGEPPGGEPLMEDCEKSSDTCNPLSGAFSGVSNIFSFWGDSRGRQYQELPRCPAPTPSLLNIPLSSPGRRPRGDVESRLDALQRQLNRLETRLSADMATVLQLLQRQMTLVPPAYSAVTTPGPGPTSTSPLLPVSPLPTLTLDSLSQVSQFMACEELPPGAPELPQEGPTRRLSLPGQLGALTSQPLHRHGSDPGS

Row | SMILES | hERG current change (%, negative = inhibition) at 10uM [%]
1 | CCc1nnc(NC(=O)CSc2nnc(-c3cccnc3)n2CCc2ccccc2)s1 | -2.07
2 | CC1CCc2c(nc3sc4c(c3c2N)CCCC4)C1 (stereo not shown) | -11.5
3 | COc1ccc(OC)c(NC(=O)Cc2coc3ccc4ccccc4c23)c1 | 0.772
4 | Cc1csc(NC(=O)c2ccccc2[N+](=O)[O-])n1 | 2.69
5 | CC(C)(CC(=O)O)CC(=O)N1CCN(c2nc3ccc(Cl)cc3s2)CC1 | 14.2
6 | COc1ccc(/C=N/NC(=O)CCN2CCCCC2c2cccnc2)cc1Cn1cc([N+](=O)[O-])cn1 (stereo not shown) | -30.7
7 | FC(F)(F)c1cnc(Oc2ccccc2-c2nnc(-c3ccc(Cl)cc3)o2)c(Cl)c1 | -1.52
8 | FC(F)(F)c1ccc(-c2noc(CN3CCCN(C4CCCCC4)CC3)n2)cc1 | -75.7
9 | CCOC(=O)c1[nH]c2ccc(C)cc2c1N=C(C)N(C)C | -9.99
10 | O=C1CC(c2ccccc2)c2ccccc21 (stereo not shown) | 8.78
11 | CCOC(=O)N1CCN(S(=O)(=O)c2ccc3c4c(cccc24)C(=O)N3)CC1 | -14.5
12 | CCCNC(=O)c1cc(-c2ccccc2)c(N2CCCCC2)s1 | 14.2
13 | CN(Cc1ccc(OC(F)F)cc1)C(=O)c1ccc2c(=O)n3c(nc2c1)CCC3 | -33.3
14 | COc1ccc(NC(=O)CN2CCN(c3c(C)cccc3C)CC2)cc1 | -24.4
15 | CCN1/C(=C/c2ccc3ccccc3[n+]2CC)C=Cc2ccccc21.[Cl-] | -82.5
16 | COc1ccccc1-c1coc2c(CN3CCC(C)CC3)c(O)ccc2c1=O | 7.18
17 | COC(=O)C(NC(=O)c1ccccc1Cl)(Nc1ncc(S(=O)(=O)c2ccc([N+](=O)[O-])cc2)s1)C(F)(F)F (stereo not shown) | -32.8
18 | COc1cccc(NC(=S)N(Cc2ccc(Cl)cc2)Cc2ccc(C(=O)O)cc2)c1 | 25.6
19 | Cc1ccc(N2C(=O)C3CC(c4ccccc4)=C4C5C=CC(C6C(=O)N(c7ccc(C)cc7C)C(=O)C56)C4C3C2=O)c(C)c1 (stereo not shown) | 7.82
20 | O=c1[nH]c(=O)n(-c2ccccc2Cl)c(O)c1C=NCCN1CCCCC1 | 6.09
21 | COc1cc(COCC(O)CN2CCN(Cc3ccc4c(c3)OCO4)CC2)cc(OC)c1OC.Cl (stereo not shown) | -0.319
22 | COc1ccc(NC(=O)N2CCN(c3ccc([N+](=O)[O-])cc3)CC2)cc1OC | -73.2
23 | CN(C(=O)COC(=O)c1nc(Cl)ccc1Cl)c1ccccc1 | 17.6
24 | COCCNC(=O)c1ccc(-n2c(SCc3cccnc3)nc3ccccc3c2=O)cc1 | -8.88
25 | CSCCC(NC(=O)c1ccc(Cl)cc1Cl)C(=O)NCc1ccccn1 (stereo not shown) | -8.59
